# Screening results from PubChem.
# Tau FP inhib: inhibitors of human tau fibril formation | P10636 | K18 P301L tau heparin fibrillization, Alexa594 FP, 6 h | Potency, µM (highest dose often 57.7 µM), hits mostly inhibitors | 280,000 compounds, 0.39% hits | AID 1468; also: nearly all actives have a fitted effect of over 55% in size
# Target sequence (P10636 561-689 P618L limits assumed): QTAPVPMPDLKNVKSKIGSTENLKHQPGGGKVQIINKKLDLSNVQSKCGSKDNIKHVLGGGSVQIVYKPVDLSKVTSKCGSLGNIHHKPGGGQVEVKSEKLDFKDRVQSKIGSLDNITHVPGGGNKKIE
#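 Compound effects on tau fibrillization are measured by Alexa 594 fluorescence polarization (ex 555, em 632 nm). K18 P301L tau is used at 15 uM with 0.24 uM labeled tracer, and 20 uM heparin induces aggregation over 6 hr at 37 C.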
# Sfp inh: inhibitors of Bacillus subtilis Sfp phosphopantetheinyl transferase. Q9F4F7. Biochemical Sfp PPTase activity, qHTS. Potency, µM, most hits filed as inhibitors. 310,000 compounds, 3.5% hits. AID 1490;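 also: the enzyme is Sfp with the accession as filed and its product quenches rhodamine fluorescence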
#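 Fluorescence-quenching assay: 15 nM Sfp-PPTase preincubated 15 min at room temperature with compound, then 5 uM rhodamine-CoA and 12.5 uM BHQ-2-labelled YbbR peptide added. Fluorescence (ex 525/em 598 nm) read at start and after 30 min; difference gives rate.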
# VDR inhibitor: inhibitors of human vitamin D receptor | P11473 | Potency, µM, usual class: inhibitors | VDR-SRC2-3 peptide fluorescence polarization, 2 h | 400,000 compounds, 0.93% hits
#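 Reagent solutions, kept cold and dark, are dispensed first; compounds are then pinned in at 23 nl, plates briefly spun, and incubated 2 h at ambient temperature. Inhibition of VDR–SRC2-3 peptide binding is read by fluorescence polarization.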
# Tau fluor cs: counter-screen for tau fibril formation inhibitors; tau K18 P301L Alexa594 fluorescence, heparin fibrillization; 280,000 compounds, 0.93% hits; Potency, µM (titrated, usually from 57.7 µM); also: nearly all actives have a fitted effect of over 55% in size
#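 Human K18 P301L tau (15 uM unlabeled plus 0.24 uM Alexa 594-labeled, final) in 100 mM sodium acetate pH 7 was mixed with compound and 20 uM heparin and incubated 6 hr at 37 C.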
# Tau fibril ThT: tau fibrillization inhibition (ThT binding); recombinant tau K18 P301L (four-repeat tau fragment), heparin-induced fibrillization, ThT fluorescence; Potency, µM (titrated, usually from 57.4 µM), most hits filed as inhibitors; 270,000 compounds, 2.1% hits; AID 1460; also: nearly all actives have a fitted effect of over 55% in size
#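 Recombinant human tau K18 fragment […] carrying P301L, 15 uM unlabeled plus 0.24 uM Alexa 594-labeled, was fibrillized with 20 uM heparin in 100 mM sodium acetate pH 7 for 6 hr at 37 C; 30 uM ThT fluorescence read after 1 hr.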
# PLK1 PBD inh: PLK1 (human) polo-box domain binding inhibition; P53350; Plk1 PBD binding of FITC phosphopeptide, fluorescence polarization; Potency, µM, actives largely listed as inhibitors; 360,000 compounds, 2.8% hits; also: series mostly up to about 57 µM; nearly all actives have a fitted effect of over 65% in size
# Hits are given with their value; . = inactive; ? = inconclusive; / = not tested or not shown; [ ] = another dose, or the depositor's remark. Only some compounds are listed: those with a hit (about 6% of all), similar ones and a draw of the others. Calls follow the shape of the dose curve; as a rule, active = well fitted curve in the direction sought with a large enough effect; inconclusive = small, poorly fitted or top-dose-only effect, or another doubt; inactive = no such curve, though single readings can be large; an effect the other way counts as inactive or inconclusive.
SMILES,Tau FP inhib,Sfp inh,VDR inhibitor,Tau fluor cs,Tau fibril ThT,PLK1 PBD inh
COc1ccc(NC(=O)CCN2CCN(c3ccccc3F)CC2)c(OC)c1,/,.,.,/,/,.
CC(C)(C)c1ccc(C(=O)N2CCC(C(=O)NC3CCCCCC3)CC2)cc1,/,.,.,/,/,.
Cc1ccc[n+](/C(C(=S)NCc2ccco2)=C(/[O-])c2ccccc2Cl)c1,.,45µM,.,.,.,.
CNC(=O)[C@@H](Cc1ccccc1)N(C)C(=O)[C@@H](Cc1ccc2ccccc2c1)N(C)C(=O)/C=C/CC(C)(C)N,.,.,/,.,.,/
CC(C)c1ccc(S(=O)(=O)/N=C2/C=CC(=O)c3ccccc32)cc1,?,?,/,?,28µM,/
CC(NC(=O)c1cccs1)c1ccc2c(c1)OCO2 (centres undefined),.,.,.,.,.,.
CCOC(=O)C1=C(C)NC2=C(C(=O)c3ccccc32)C1c1ccc(O)cc1 (centres undefined),.,.,.,?,10µM,.
CCN(c1ccccc1)S(=O)(=O)c1nnc(NC(=O)c2ccccc2OC)s1,.,.,.,.,3.2µM,.
COC(=O)Nc1sc2c(c1C(=O)NC1CC1)CCCCCC2,.,31.6µM,.,.,.,.
CC(C)(C)c1cccc(P(=O)(c2ccccc2)c2ccccc2)c1O,.,.,.,.,.,.
O=C(O)c1cc(-c2cc(C(=O)O)c3ccccc3n2)nc2ccccc12,/,.,/,/,/,/
COC(=O)COc1ccc(C(C2C(=O)CC(C)(C)CC2=O)C2C(=O)CC(C)(C)CC2=O)cc1,/,56µM,50µM,/,/,?
Cc1ccc(OCC(=O)c2ccc(Cl)s2)c([N+](=O)[O-])n1,?,20µM,?,?,14.1µM,?
CCCNC(=O)OC[C@@H]1O[C@H](CCO/N=C(\C)CCC(=O)OC[C@@H]2O[C@H](c3ccccc3)C=C[C@@H]2Oc2ccc(OC)cc2)C=C[C@@H]1Oc1ccc(OC)cc1,.[11.6 µM],.,/,.[11.6 µM],.[11.5 µM],/
O=C(NCCc1csc(-c2cccnc2)n1)c1ccc(Br)o1,.,20µM,.,.,.,.
COc1ccc(Nc2ccccc2C(=O)O)cc1,.,.,.,.,.,.
CN(C)c1ccc(/C=N/NC(=O)c2ccccc2O)o1,.,15.8µM,?,.,?,.
COc1ccc2cc3[n+](cc2c1OC)CCc1cc2c(cc1-3)OCO2,.,.,.,.,18µM,.
Cc1ccc(CNC(=O)C2CC(c3cc(C(F)(F)F)cc(C(F)(F)F)c3)=NO2)o1 (centres undefined),.,56µM,.,.,.,.
CN(Cc1ccco1)C(=O)[C@H](Cc1ccccc1)NC(=O)CC[C@H]1O[C@@H](n2ccc(=O)[nH]c2=O)[C@H](O)[C@@H]1O,/,/,/,/,/,.
O=C(Nc1ccncc1)c1ccc(Cl)cc1,/,.,.,/,/,.
COc1ccc(CCN2CC(C(=O)NCCc3ccc(F)cc3)CCC2=O)cc1 (centres undefined),/,.,.,/,/,.
O=C(CSc1cn(CC(=O)N2CCCCC2)c2ccccc12)NCc1ccc(F)cc1,.,/,.,.,.,/
Cc1ccc2cccc(CC(=O)NN)c2c1,/,/,/,/,/,.
CCCCCSc1nnc2c(n1)[nH]c1c(C)cccc12,.,/,.,.,.,/
SMILES,Tau FP inhib,Sfp inh,VDR inhibitor,Tau fluor cs,Tau fibril ThT,PLK1 PBD inh
CCNC(=O)C1(C)CCCN(C(=O)c2ccc3c(c2)C(C)(C)CCC3(C)C)C1 (centres undefined),/,/,/,/,/,.
Cc1ccc(N=Nc2c(=O)[nH]n3c(C)cc(C)nc23)cc1,.,.,.,.,20µM,.
CCOC(=O)c1sc(N)c(C(=O)OCC)c1C,.,.,.,.,?,.
CSc1ccccc1OCc1cc(C(=O)N(C)CCn2nc(C)cc2C)no1,/,.,?,/,/,3.36µM
O=[N+]([O-])c1cc(CN2CCN(c3cccc(C(F)(F)F)c3)CC2)c2cccnc2c1O,.,.,.,.,16µM,?
CCc1nn(CC(=O)N2CCC(C)CC2)c(=O)c2cc3occc3n12,.,/,.,.,.,/
